Source: PubChem BioAssay
Several values for one entry are separate records, joined by “and”; a condition that tells them apart may be missing. Identical values can stand only once. Activity calls are given as the source filed them.

How the values were obtained:
[1] = system: PRMT1 (protein arginine N-methyltransferase 1); experiment: small molecules binding arginine methyltransferase PRMT1 – biochemical, small-molecule microarray, 635 nm fluorescence, primary screen (AID 1088); details: higher = more signal;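 also: binding of Prmt1 protein to compounds spotted on small-molecule microarray slides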
[2] = growth effects on S. cerevisiae YJM789 – YJM789 clinical isolate, OD600, 24 h, basal, primary screen (AID 1089); details: higher = more signal, called active from +8 up or from −8 down;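 also: growth of clinical yeast isolate S. cerevisiae YJM 789 seeded 1000 cells per well; test concentration not given here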
[3] = S. pombe growth modifiers, basal conditions – strain 972, OD600, 24 h, no modulator, primary screen (AID 1090);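 also: basal condition with compound alone and no growth modifier present; test concentration not given here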; details: S. pombe 972 growth, higher = more signal, called active from +8 up or from −8 down
[4] = budding yeast growth modifiers under rapamycin – strain BY4716, OD600, 96 h, primary screen (AID 1091); also: test concentration not given here; details: S. cerevisiae BY4716 + rapamycin, higher = more signal, called active from +8 up or from −8 down
[5] = molecular target: Torsin-1A-interacting protein 2 (Homo sapiens) (UniProt Q8NFQ8); experiment: small molecules binding lysate-expressed LULL1 – cell lysate, human LULL1 lysate, 635/667 nm fluorescence, primary screen (AID 1092); details: small-molecule microarray, hLULL1 lysate binding, 635 nm fluorescence; higher = more signal;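 also: probe is lysate of COS7 cells overexpressing human LULL1; score merges per-feature 667 nm fluorescence with signal-to-noise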
[6] = optical density change of DRC41 E. coli – strain DRC41, OD650, 24 h, E. coli filamentation project, primary screen (AID 1093);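 also: MC1000 strain lacking acrAB efflux and sulA so SOS filamentation is blocked; test concentration not given here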; details: E. coli DRC41 growth, higher = more signal, called active from +8 up or from −8 down
[7] = probe aLefty2 binding to arrayed compounds – biochemical, biotinylated probe, 635/667 nm fluorescence, primary screen (AID 1094); details: small-molecule microarray, higher = more signal;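 also: score merges spot fluorescence near 667 nm with spot signal-to-noise ratio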
[8] = system: Noggin (protein binding on small-molecule microarray); experiment: small molecules binding Noggin protein – biochemical, 635/667 nm fluorescence, primary screen (AID 1095); details: 635 nm fluorescence, higher = more signal;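 also: score merges 667 nm feature fluorescence with signal to noise over triplicate slides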
[9] = molecular target: Neurogenic locus notch homolog protein 3 (Homo sapiens) (UniProt Q9UM47); experiment: small molecules binding NOTCH3 protein – biochemical, 635/667 nm fluorescence, primary screen (AID 1096); details: small-molecule microarray, 635 nm fluorescence, higher = more signal
[10] = probe aEGFR binding to arrayed compounds – biochemical, biotinylated probe, 635/667 nm fluorescence, primary screen (AID 1097); details: small-molecule microarray, higher = more signal;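 also: probe is a biotinylated anti-EGFR antibody binding compounds printed on slides; score combines fluorescence near 667 nm and signal to noise of each spot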
[11] = system: Plasmodium falciparum Sir2 (PF13_0152, Sir2A); experiment: Plasmodium falciparum Sir2A binding compounds – biochemical, small-molecule microarray, 635 nm fluorescence, primary screen (AID 1098); details: fluorescence 635 nm, higher = more signal;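 also: score merges spot fluorescence intensity with its signal-to-noise ratio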
[12] = probe aDKK1 binding to arrayed compounds – biochemical, biotinylated probe, 635/667 nm fluorescence, primary screen (AID 1099); details: small-molecule microarray, higher = more signal;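 also: score merges 667nm spot fluorescence with signal to noise across triplicate slides; reference of the scale not given here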
[13] = probe aCHRDL2 binding to arrayed compounds – biochemical, biotinylated probe, 635/667 nm fluorescence, primary screen (AID 1100); details: small-molecule microarray, higher = more signal
[14] = change in splice reporter luminescence, either direction, cell-based, HEK293, spliceosome inhibition project, primary screen (AID 1101); details: HEK293 splicing luciferase reporter, 24 h, higher = more signal, called active from +8 up or from −8 down;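 also: HEK293 cells carrying a splicing-competent luciferase reporter gene; test concentration not given here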
[15] = molecular target: Fibroblast growth factor 10 (Homo sapiens) (UniProt O15520); experiment: compounds binding fibroblast growth factor 10 – biochemical, small-molecule microarray, 635 nm fluorescence, primary screen (AID 1102); details: FGF10 binding, fluorescence 635 nm, higher = more signal
[16] = system: glycogen synthase kinase-3 (GSK3A per assay name; protocol says GSK3B); experiment: compounds binding glycogen synthase kinase-3 – biochemical, small-molecule microarray, 635 nm fluorescence, GSK3A, primary screen (AID 1103); details: fluorescence 635 nm, higher = more signal; also: the record names both GSK3A and GSK3B
[17] = molecular target: Epidermal growth factor receptor (Homo sapiens) (UniProt P00533); experiment: compounds binding epidermal growth factor receptor – biochemical, small-molecule microarray, 635 nm fluorescence, primary screen (AID 1104); details: EGFR binding, higher = more signal;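 also: score merges 667 nm emission intensity with spot signal to noise over triplicate slides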
[18] = molecular target: Follistatin-related protein 3 (Homo sapiens) (UniProt O95633); experiment: compounds binding follistatin-related protein 3 – biochemical, small-molecule microarray, 635 nm fluorescence, primary screen (AID 1105); details: FSTL3 binding, higher = more signal;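 also: score merges emission near 667 nm and signal to noise per printed spot across three slides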
[19] = molecular target: Dickkopf-related protein 1 (Homo sapiens) (UniProt O94907); experiment: small molecules binding DKK1 protein – biochemical, small-molecule microarray, 635 nm fluorescence scan, primary screen (AID 1106); details: higher = more signal;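 also: score merges emission near 667 nm with signal to noise over three replicate slides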
[20] = system: Inhibin beta A chain (activin A); experiment: small molecules binding activin A – biochemical, small-molecule microarray, 635 nm fluorescence scan, primary screen (AID 1107); details: INHBA, higher = more signal;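 also: mouse activin A protein probed at 4.33 µg/mL on printed slides; score merges bound-protein fluorescence near 667 nm with spot signal-to-noise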

Sequence of Dickkopf-related protein 1 (Homo sapiens) (O94907 whole entry, looked up): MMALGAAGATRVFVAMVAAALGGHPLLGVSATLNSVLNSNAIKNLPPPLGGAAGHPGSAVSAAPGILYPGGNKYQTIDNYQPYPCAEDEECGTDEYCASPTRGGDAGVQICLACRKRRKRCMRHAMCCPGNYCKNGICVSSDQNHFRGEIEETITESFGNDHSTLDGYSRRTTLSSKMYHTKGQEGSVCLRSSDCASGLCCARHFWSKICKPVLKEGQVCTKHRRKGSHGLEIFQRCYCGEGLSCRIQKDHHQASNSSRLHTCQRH
Sequence of Fibroblast growth factor 10 (Homo sapiens) (O15520 whole entry, looked up): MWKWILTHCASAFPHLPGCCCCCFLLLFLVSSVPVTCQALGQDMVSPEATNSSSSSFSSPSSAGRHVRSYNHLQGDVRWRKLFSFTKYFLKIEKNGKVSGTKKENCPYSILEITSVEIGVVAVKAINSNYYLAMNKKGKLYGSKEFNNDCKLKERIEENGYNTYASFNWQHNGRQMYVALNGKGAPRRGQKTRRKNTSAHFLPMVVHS
Sequence of Epidermal growth factor receptor (Homo sapiens) (P00533 whole entry, looked up): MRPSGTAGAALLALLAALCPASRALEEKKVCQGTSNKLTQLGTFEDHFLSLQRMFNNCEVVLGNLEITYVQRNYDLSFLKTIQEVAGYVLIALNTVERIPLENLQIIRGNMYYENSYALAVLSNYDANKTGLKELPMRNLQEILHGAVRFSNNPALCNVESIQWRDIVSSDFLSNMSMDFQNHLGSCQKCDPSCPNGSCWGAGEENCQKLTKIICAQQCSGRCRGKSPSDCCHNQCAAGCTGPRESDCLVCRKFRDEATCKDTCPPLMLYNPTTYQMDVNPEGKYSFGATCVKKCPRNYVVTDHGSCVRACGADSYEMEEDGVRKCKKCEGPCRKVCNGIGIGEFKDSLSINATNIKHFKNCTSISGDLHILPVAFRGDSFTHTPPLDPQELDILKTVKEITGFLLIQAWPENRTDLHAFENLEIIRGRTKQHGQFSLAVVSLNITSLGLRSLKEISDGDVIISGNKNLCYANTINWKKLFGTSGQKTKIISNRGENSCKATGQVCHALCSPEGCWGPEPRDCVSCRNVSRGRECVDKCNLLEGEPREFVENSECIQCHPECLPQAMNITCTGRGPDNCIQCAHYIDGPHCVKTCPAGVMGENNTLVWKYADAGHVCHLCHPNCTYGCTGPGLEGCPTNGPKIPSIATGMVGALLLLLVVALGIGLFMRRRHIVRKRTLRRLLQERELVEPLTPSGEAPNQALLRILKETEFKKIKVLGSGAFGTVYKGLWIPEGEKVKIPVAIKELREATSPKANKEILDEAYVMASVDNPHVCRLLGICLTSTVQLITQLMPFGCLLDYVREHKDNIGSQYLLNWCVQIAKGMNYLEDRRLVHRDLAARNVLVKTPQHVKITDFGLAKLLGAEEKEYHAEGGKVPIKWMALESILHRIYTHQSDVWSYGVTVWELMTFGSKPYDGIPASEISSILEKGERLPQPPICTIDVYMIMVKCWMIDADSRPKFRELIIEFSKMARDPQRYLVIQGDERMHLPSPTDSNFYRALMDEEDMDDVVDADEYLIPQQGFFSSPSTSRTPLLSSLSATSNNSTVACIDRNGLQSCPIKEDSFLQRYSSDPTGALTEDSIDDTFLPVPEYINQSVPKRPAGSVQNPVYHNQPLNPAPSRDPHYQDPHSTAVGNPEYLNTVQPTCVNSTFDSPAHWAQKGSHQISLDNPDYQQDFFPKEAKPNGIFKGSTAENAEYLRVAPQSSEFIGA
Sequence of Torsin-1A-interacting protein 2 (Homo sapiens) (Q8NFQ8 whole entry, looked up): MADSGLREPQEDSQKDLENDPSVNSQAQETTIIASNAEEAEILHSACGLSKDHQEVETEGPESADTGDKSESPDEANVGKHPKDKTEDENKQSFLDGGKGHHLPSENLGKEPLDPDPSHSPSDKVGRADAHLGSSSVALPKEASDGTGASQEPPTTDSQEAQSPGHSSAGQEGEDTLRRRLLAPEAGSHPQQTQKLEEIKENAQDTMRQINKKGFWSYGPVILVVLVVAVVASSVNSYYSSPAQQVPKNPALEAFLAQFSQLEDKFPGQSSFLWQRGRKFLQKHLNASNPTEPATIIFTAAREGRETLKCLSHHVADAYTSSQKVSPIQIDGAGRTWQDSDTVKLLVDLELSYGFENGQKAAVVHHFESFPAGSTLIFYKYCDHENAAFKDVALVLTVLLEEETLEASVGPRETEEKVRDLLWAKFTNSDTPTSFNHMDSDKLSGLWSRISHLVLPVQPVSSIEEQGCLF
Sequence of Follistatin-related protein 3 (Homo sapiens) (O95633 whole entry, looked up): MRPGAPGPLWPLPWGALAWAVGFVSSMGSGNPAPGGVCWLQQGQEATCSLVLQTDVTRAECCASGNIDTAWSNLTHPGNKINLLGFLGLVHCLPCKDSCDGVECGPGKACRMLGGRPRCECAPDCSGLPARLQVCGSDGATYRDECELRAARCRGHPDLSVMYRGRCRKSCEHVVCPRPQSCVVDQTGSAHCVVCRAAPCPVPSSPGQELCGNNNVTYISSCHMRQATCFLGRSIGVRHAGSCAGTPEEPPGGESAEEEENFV
Sequence of Neurogenic locus notch homolog protein 3 (Homo sapiens) (Q9UM47 whole entry, looked up): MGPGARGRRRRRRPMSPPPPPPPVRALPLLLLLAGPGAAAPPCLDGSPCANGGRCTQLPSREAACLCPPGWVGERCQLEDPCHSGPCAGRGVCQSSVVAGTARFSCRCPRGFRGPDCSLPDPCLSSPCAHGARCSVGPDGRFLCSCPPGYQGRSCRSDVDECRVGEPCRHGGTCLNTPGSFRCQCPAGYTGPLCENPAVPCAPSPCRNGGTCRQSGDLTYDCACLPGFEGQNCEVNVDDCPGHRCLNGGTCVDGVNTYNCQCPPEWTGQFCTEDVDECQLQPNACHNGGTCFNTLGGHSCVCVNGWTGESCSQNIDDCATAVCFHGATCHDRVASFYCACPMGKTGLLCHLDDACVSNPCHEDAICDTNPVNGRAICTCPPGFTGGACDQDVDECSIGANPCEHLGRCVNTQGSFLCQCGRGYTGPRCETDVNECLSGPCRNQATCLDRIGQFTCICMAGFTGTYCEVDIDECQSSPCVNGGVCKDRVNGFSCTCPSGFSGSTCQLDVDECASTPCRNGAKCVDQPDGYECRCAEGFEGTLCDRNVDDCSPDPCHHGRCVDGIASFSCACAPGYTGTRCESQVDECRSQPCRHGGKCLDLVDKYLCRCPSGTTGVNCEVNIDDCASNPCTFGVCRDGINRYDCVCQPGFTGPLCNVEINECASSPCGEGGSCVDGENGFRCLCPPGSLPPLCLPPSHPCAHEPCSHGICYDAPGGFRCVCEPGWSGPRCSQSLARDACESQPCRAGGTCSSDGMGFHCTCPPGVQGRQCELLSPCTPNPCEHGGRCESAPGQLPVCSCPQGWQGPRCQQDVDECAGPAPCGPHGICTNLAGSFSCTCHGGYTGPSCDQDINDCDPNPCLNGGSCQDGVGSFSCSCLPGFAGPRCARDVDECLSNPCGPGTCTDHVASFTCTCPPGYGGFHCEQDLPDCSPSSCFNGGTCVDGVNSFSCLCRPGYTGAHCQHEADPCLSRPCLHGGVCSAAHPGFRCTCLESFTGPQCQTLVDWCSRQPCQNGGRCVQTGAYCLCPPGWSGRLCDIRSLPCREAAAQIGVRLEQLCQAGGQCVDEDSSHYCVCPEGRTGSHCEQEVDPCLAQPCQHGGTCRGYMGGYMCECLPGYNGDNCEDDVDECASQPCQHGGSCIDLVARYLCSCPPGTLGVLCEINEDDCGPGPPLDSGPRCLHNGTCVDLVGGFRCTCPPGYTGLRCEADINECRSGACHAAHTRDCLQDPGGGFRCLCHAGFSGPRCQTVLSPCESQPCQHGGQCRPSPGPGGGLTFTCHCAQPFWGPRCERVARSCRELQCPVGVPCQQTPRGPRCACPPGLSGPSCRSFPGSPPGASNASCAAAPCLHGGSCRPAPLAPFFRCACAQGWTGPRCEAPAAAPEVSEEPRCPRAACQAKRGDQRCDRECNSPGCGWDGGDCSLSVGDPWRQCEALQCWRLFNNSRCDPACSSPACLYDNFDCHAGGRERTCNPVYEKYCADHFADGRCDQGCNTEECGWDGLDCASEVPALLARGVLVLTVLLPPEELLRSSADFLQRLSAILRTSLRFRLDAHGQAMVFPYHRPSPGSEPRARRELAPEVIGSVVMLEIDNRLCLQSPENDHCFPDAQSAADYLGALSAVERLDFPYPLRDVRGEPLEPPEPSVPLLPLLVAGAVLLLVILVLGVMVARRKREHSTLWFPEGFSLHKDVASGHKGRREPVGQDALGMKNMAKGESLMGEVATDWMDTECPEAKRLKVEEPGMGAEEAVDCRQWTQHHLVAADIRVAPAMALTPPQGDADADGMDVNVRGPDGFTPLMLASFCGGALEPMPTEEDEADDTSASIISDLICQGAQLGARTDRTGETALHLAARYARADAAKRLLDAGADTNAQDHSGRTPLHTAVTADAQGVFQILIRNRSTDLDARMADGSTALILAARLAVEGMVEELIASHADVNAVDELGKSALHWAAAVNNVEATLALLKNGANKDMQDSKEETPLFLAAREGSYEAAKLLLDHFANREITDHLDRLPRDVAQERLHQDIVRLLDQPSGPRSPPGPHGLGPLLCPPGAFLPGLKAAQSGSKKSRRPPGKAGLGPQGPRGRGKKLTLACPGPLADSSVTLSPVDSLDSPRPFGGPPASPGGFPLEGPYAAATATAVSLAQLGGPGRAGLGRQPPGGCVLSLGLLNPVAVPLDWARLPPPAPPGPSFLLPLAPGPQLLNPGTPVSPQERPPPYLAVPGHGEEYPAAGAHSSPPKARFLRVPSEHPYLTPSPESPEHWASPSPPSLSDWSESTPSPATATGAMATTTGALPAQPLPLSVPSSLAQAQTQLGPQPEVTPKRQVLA

| SMILES | composite z-score [1] | z-score [2] | z-score [3] | z-score [4] | composite z-score [5] | z-score [6] | composite z-score [7] | composite z-score [8] | composite z-score [9] | composite z-score [10] | composite z-score [11] | composite z-score [12] | composite z-score [13] | z-score [14] | composite z-score [15] | composite z-score [16] | composite z-score [17] | composite z-score [18] | composite z-score [19] | composite z-score [20] |
| --- | --- | --- | --- | --- | --- | --- | --- | --- | --- | --- | --- | --- | --- | --- | --- | --- | --- | --- | --- | --- |
| CC(C)C(=O)N[C@@H]1CCCN1C(=O)C=Cc1ccccc1 | 0.731 | -0.91 (inactive) | -0.0986 (inactive) | -0.307 (inactive) | 0.783 | 1.03 (inactive) | -0.14 | 0.783 | 0.786 | 0.0289 | 0.98 | -0.311 | -0.469 | 0.655 (inactive) | 0.419 | 0.883 | 0.432 | 0.709 | 0.47 | -0.172 |
| CO[C@H]1COC(=O)CC=C[C@H](C)[C@H](OC)COC(=O)[C@@H](C)COC(=O)CC=C[C@@H]1C | 0.65 and 1.07 | -0.23 (inactive) and -0.132 (inactive) | -0.121 (inactive) and -1.49 (inactive) | -0.324 (inactive) and -0.586 (inactive) | -0.0624 and -0.0356 | 0.432 (inactive) and 0.839 (inactive) | -0.177 and -0.239 | 0.74 and 1.2 | 0.327 and 0.287 | -0.143 and -0.103 | 0.402 and 0.0429 | -0.629 and -0.472 | -1.1 and -1.05 | -0.0265 (inactive) and -0.282 (inactive) | 0.415 and 0.242 | 0.594 and 0.65 | 0.752 and 0.715 | 0.969 and 0.59 | 1.23 and 0.743 | 1.02 and 0.17 |
| C=CCN(CCCCC)C(=O)C(c1cccs1)N(CCOCCO)C(=O)/C=C\C(=O)O (stereo not given) | -0.718 and -0.737 | -1.32 (inactive) and -1.53 (inactive) | -0.464 (inactive) and -0.606 (inactive) | -0.289 (inactive) and -0.433 (inactive) | -0.93 and -0.573 | 0.986 (inactive) and 1.18 (inactive) | -0.0977 and -0.0831 | -1.24 and -1.19 | -1.09 and -1.06 | -0.231 and -0.324 | 0.0427 and 0.42 | -0.588 and -0.228 | 0.658 and 0.6 | -0.841 (inactive) and -1.36 (inactive) | -1.6 and -0.98 | -0.918 and -0.491 | -1.05 and -0.766 | -0.411 and -0.744 | -1.04 and -1.54 | -1.79 and -0.36 |
| C=CCN(CCCCC)C(=O)C1N(c2ccc(CCO)cc2)C(=O)C2C(C(=O)O)C3C=CC21O3 (stereo not given) | -0.303 and -0.476 | 0.0099 (inactive) and -0.194 (inactive) | -0.804 (inactive) and 0.336 (inactive) | -0.231 (inactive) and -0.137 (inactive) | -0.379 and 0.173 | 0.287 (inactive) and 1.11 (inactive) | -0.0374 and 0.699 | -1.73 and -1.08 | -0.636 and -0.651 | -0.233 and -0.145 | 0.122 and -0.0398 | -0.244 and -0.184 | 0.976 and 0.99 | -0.296 (inactive) and 0.494 (inactive) | -1.01 and -1.64 | -1.29 and -1.34 | -1.23 and -1.1 | -0.937 and -1.43 | -1.6 and -1.19 | -1.49 and -1.34 |
| CC(C)CCN1CCc2nc(-c3ccccc3)c3c(c2C1)CO[C@@H](C)C3 | 0.837 | -0.334 (inactive) | -0.519 (inactive) | 0.622 (inactive) | 1.8 | 0.825 (inactive) | -0.0641 | 0.444 | 0.922 | -0.0578 | -0.0208 | 0.233 | -0.148 | 0.109 (inactive) | 0.476 | 0.77 | 0.516 | 0.579 | 0.689 | 0.55 |
| COc1ccc(O[C@H]2C=C[C@@H](c3ccccc3)O[C@@H]2COC(=O)CCC(C)=NO[C@H](C)c2cn([C@H](CO)Cc3ccccc3)nn2)cc1 | 0.88 and 0.299 | 0.479 (inactive) and 0.555 (inactive) | 0.52 (inactive) and 0.0557 (inactive) | 0.616 (inactive) and 1.32 (inactive) | 0.026 and 0.303 | 0.204 (inactive) and 0.524 (inactive) | -0.353 and -0.312 | 0.393 and 0.795 | 0.155 and 0.167 | 0.257 and -0.336 | 0.366 and 0.205 | 0.416 and -0.0879 | -0.305 and -0.291 | -0.643 (inactive) and -1.07 (inactive) | -0.0593 and 0.263 | -0.018 and 0.173 | 0.188 and 0.353 | 0.73 and 0.397 | 1.12 and 1.39 | 0.164 and 0.485 |
| COC(=O)[C@@]1(Cc2ccc(F)cc2)[C@H]2c3cc(C(=O)N4CCCC4)n(Cc4c(CO)[nH]cc(C)c4=O)c3C[C@H]2CN1C(=O)c1ccccc1 | 0.519 and 0.355 | 0.786 (inactive) and 1.14 (inactive) | 1.36 (inactive) and 1.39 (inactive) | 0.925 (inactive) and 1.59 (inactive) | 3.29 and 3.28 | -0.633 (inactive) and -0.87 (inactive) | 1.33 and 0.155 | 0.0162 and -0.629 | 0.335 and 0.422 | 0.985 and 0.0594 | 1.47 and 1.53 | 2.17 and -0.115 | 1.29 and 0.955 | -1.48 (inactive) and -0.107 (inactive) | 0.822 and 0.461 | -0.252 and 0.368 | 0.704 and -0.2 | 0.0376 and -0.36 | -0.198 and -0.57 | 1.02 and 1.31 |
